According to PubChem BioAssay AID489043 (National Center for Advancing Translational Sciences (NCATS), 2010):
Inconclusive results are not listed. Entries that show only a call come without a potency. The source made the active and inactive calls. The call rests on the fitted dose curve; in most records, active means well fitted activation curve with a large enough effect; inconclusive means small, poorly fitted or top-dose-only effect; inactive means flat fitted curve, though single readings scatter.

biological target: Relaxin receptor 2 (Homo sapiens) (UniProt Q8WXD0); assay: qHTS Assay for Agonists of the Relaxin Receptor RXFP1: RXFP2 Hit Validation; details: HEK293 RXFP2 cAMP TR-FRET, 30 min; series mostly up to 115 µM; further: nearly all actives have a fitted effect of over 65% in size
Sequence (Q8WXD0 whole entry, looked up): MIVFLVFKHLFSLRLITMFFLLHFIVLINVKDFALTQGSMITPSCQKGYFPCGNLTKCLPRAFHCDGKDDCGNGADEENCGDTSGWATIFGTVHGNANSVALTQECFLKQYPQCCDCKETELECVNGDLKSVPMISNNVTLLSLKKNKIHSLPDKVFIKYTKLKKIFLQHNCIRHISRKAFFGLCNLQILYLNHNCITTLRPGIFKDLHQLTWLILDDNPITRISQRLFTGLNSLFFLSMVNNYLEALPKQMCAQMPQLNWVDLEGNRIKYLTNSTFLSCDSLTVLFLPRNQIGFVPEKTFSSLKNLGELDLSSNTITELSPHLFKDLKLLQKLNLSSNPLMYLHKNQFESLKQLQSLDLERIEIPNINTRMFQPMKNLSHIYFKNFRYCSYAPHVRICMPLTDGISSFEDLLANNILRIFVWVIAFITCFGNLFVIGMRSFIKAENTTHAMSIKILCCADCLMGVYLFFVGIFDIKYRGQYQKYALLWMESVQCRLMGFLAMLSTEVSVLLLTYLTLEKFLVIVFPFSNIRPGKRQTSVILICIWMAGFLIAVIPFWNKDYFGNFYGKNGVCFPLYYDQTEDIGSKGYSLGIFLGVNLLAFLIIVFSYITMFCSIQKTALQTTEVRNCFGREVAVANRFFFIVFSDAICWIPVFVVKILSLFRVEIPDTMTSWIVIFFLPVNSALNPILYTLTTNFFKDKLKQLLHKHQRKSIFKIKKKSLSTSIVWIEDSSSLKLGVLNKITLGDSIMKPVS
Method in brief: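 Selectivity counter-assay for cAMP accumulation: RXFP2-HEK293 cells given compounds with Ro 20174 for 30 min at 37C, then lysed for TR-FRET cAMP detection. Data scaled to 29 nM porcine relaxin (100%); Hill-equation EC50.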
Potency means the concentration at half of the fitted maximal effect.

Row | Compound | Potency
1 | Cc1ccc(C(=O)Nc2cccc(C(F)(F)F)c2)cc1NC(=O)c1cnnc2ccccc12 | inactive
2 | COc1ccc(C(=O)Nc2ccc(S(=O)(=O)Nc3onc(C)c3C)cc2)c(OC)c1 | 9.43 µM (active)
3 | CCc1ccc2n(-c3ccc(OC)cc3)c([S-])c(C(=O)Nc3cc(C)cc(C)c3)[n+]2c1 | 30.8 µM (active)
4 | CCN(CC)CCCN1C=C2C(=O)C(C)(OC(=O)C3CCCC3)C(=O)C=C2C=C1c1ccsc1 (configuration not stated) | inactive
5 | O=C(Nc1ccccc1C(=O)N1CCCCC1)c1ccco1 | inactive
6 | c1ccc(COn2nnc3ccccc32)c(COn2nnc3ccccc32)c1 | inactive
7 | Brc1ccc2ncnc(NCc3cccnc3)c2c1 | 43.6 µM (active)
8 | CC(=O)c1sc(NC(=O)C(C)C)nc1C | 15.4 µM (active)
9 | COC(=O)Cn1cnc2c(C#N)c3n(c2c1=O)CCCCC3 | 9.77 µM (active)
10 | COC(=O)[C@@H]1C[C@@]2(O)[C@H](O)[C@H](O)[C@H](O)C[C@H]2N1Cc1cc(F)ccc1F | inactive
11 | Cc1ccc(C(=O)Nc2ccccc2C(N)=O)o1 | inactive
12 | CCCC(=O)Nc1ncnc2c1ncn2[C@@H]1O[C@@H]2OP(=O)(O)OC[C@H]2[C@H]1OC(=O)CCC | 0.868 µM (active)
13 | Cc1cc(C)n2nc(C(=O)Nc3ccc4c(c3)OCCO4)nc2n1 | 6.9 µM (active)
14 | Cc1cc2nc3ccc(=[N+](C)C)cc-3sc2cc1N | inactive
15 | COc1ccc(Nc2ncc(C#N)c(N)n2)c(OC)c1 | inactive
16 | Cc1cccc(NC(=O)c2ccccc2NC(=O)C2CCCCC2)c1C | inactive

Row | Compound | Potency
17 | O=C(O)CCNc1ccc(NCCC(=O)O)c2c1C(=O)c1ccccc1C2=O | inactive
18 | O=[N+]([O-])c1cc2c(c(CSc3nnc4ccccn34)c1)OCOC2 | 11 µM (active)
19 | O=C(Nc1ccccc1C(=O)Nc1ccccc1C(=O)NCc1ccco1)c1ccco1 | inactive
20 | O=C(Nc1ccccc1C(=O)NCc1ccccc1)c1ccco1 | inactive
21 | NC(=O)c1ccccc1NC(=O)CC12CC3CC(CC(C3)C1)C2 | inactive
22 | CCN(CC)S(=O)(=O)c1ccc2c(c1)N(CC(=O)NCc1ccccn1)C(=O)CO2 | 34.6 µM (active)
23 | O=C(O)CCSc1ccc2ccccc2n1 | 19.4 µM (active)
24 | Cc1c(CCOC(=O)c2cc([N+](=O)[O-])ccc2Cl)sc[n+]1CCCCS(=O)(=O)[O-] | inactive
25 | Cc1cc(C)c(C(=O)CSc2n[nH]c(=O)n2C2CC2)cc1C | inactive
26 | CC(=O)Nc1ccc(S(=O)(=O)NCc2cc(=O)n(C)c(=O)n2C)cc1 | 30.9 µM (active)
27 | CCc1cc2c(=O)nc3n(c2s1)Cc1ccccc1/C3=C(/O)c1cccc([N+](=O)[O-])c1 | 6.16 µM (active)
28 | CCC1(C)Cc2c(sc3c2c2ncnn2c2nnc(SCC(=O)NCc4ccco4)n32)CO1 (configuration not stated) | 8.7 µM (active)
29 | Cn1c(=O)c2sccc2n2c(CCCC(=O)NCc3ccco3)nnc12 | 34.6 µM (active)
30 | Cn1c(N)c(C(=O)CSc2nnc(NC3CCCCC3)s2)c(=O)n(C)c1=O | inactive
31 | C=CCNC(=O)NC(=O)COC(=O)c1nc2nccc(C)n2n1 | 34.6 µM (active)
32 | CN1C(=O)c2ccc(C(=O)Nc3ccc(Br)cn3)cc2C1=O | 21.8 µM (active)
